In the supplement of paper PMC8728848:
The entries come from a sample that favours the strongest signals as a whole.

What was measured:
Assay in all cases: glycan array binding signal (z-score within array); higher = stronger binding
Settings in all cases: glycan notation: IUPAC condensed, linker removed
[1] = molecular target: Fuc(a1-2)Gal(b1-3)GalNAc(b1-3)Gal
Method in brief: (§1)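 Columns mapping to the same glycan were averaged after glycan names were converted to IUPAC-condensed notation. The data come from 3228 arrays in the Consortium for Functional Glycomics database, limited to those with an available protein sequence. Binding is reported as a within-array Z-score averaged across arrays of one protein sequence and across linkers.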

[2] = molecular target: Fuc(a1-2)Gal(b1-3)[Fuc(a1-4)]GlcNAc(b1-3)[Fuc(a1-3)[Gal(b1-4)]GlcNAc(b1-6)]Gal(b1-4)Glc
Method in brief: as §1

[3] = molecular target: Fuc(a1-2)Gal(b1-4)GlcNAc(b1-2)Man
Method in brief: as §1

[4] = molecular target: Fuc(a1-2)Gal(b1-4)[Fuc(a1-3)]GlcNAc(b1-3)GalNAc
Method in brief: as §1

[5] = molecular target: Fuc(a1-2)Gal(b1-4)[Fuc(a1-3)]GlcNAc(b1-3)[Neu5Ac(a2-6)Gal(b1-4)GlcNAc(b1-6)]Gal(b1-4)Glc
Method in brief: as §1

[6] = molecular target: Fuc(a1-2)[Gal(a1-3)]Gal(b1-4)Glc
Method in brief: as §1

[7] = molecular target: Fuc(a1-2)[Gal(a1-3)]Gal(b1-4)[Fuc(a1-3)]GlcNAc
Method in brief: as §1

[8] = molecular target: Fuc(a1-2)[Gal(a1-4)]Gal(b1-4)GlcNAc
Method in brief: as §1

[9] = molecular target: Fuc(a1-2)[GalNAc(a1-4)]Gal(b1-4)GlcNAc
Method in brief: as §1

[10] = molecular target: Fuc(a1-3)[Gal(b1-4)]GlcNAc
Method in brief: as §1

[11] = molecular target: Fuc(a1-3)[Gal(b1-4)]GlcNAc(b1-2)Man
Method in brief: as §1

[12] = molecular target: Fuc(a1-3)[Gal(b1-4)]GlcNAc(b1-3)Gal(b1-4)[Fuc(a1-3)]GlcNAc(b1-3)Gal(b1-4)[Fuc(a1-3)]GlcNAc
Method in brief: as §1

[13] = molecular target: Fuc(a1-3)[Gal3S(b1-4)]GlcNAc
Method in brief: as §1

[14] = molecular target: Gal(a1-3)Gal(b1-3)GlcNAc(b1-6)GalNAc
Method in brief: as §1

[15] = molecular target: Gal(a1-3)Gal(b1-4)GlcNAc(b1-2)Man
Method in brief: as §1

[16] = molecular target: Gal(a1-3)Gal(b1-4)GlcNAc(b1-2)Man(a1-3)[Gal(a1-3)Gal(b1-4)GlcNAc(b1-2)Man(a1-6)]Man(b1-4)GlcNAc(b1-4)GlcNAc
Method in brief: as §1

[17] = molecular target: Gal(a1-3)Gal(b1-4)GlcNAc(b1-3)GalNAc
Method in brief: as §1

[18] = molecular target: Gal(a1-3)[Gal(a1-4)]Gal(b1-4)GlcNAc
Method in brief: as §1

[19] = molecular target: Gal(a1-4)Gal(b1-3)GlcNAc(b1-2)Man(a1-3)[Gal(a1-4)Gal(b1-3)GlcNAc(b1-2)Man(a1-6)]Man(b1-4)GlcNAc(b1-4)GlcNAc
Method in brief: as §1

Gal(a1-4)Gal(b1-4)Glc = molecular target: Gal(a1-4)Gal(b1-4)Glc
Method in brief: as §1

Gal(a1-4)Gal(b1-4)GlcNAc = molecular target: Gal(a1-4)Gal(b1-4)GlcNAc
Method in brief: as §1

[20] = molecular target: Gal(a1-4)Gal(b1-4)GlcNAc(b1-2)Man(a1-3)[Gal(a1-4)Gal(b1-4)GlcNAc(b1-2)Man(a1-6)]Man(b1-4)GlcNAc(b1-4)GlcNAc
Method in brief: as §1

Gal(a1-4)GlcNAc = molecular target: Gal(a1-4)GlcNAc
Method in brief: as §1

Gal(a1-6)Glc = molecular target: Gal(a1-6)Glc
Method in brief: as §1

Gal(b1-2)Gal = molecular target: Gal(b1-2)Gal
Method in brief: as §1

[21] = molecular target: Gal(b1-3)GalNAc(a1-3)[Fuc(a1-2)]Gal(b1-4)GlcNAc
Method in brief: as §1

[22] = molecular target: Gal(b1-3)GlcNAc(b1-3)Gal(b1-4)GlcNAc
Method in brief: as §1

[23] = molecular target: Gal(b1-3)GlcNAc(b1-6)Gal(b1-4)GlcNAc
Method in brief: as §1

[24] = molecular target: Gal(b1-3)GlcNAc(b1-6)[Gal(b1-3)]GalNAc
Method in brief: as §1

Gal(b1-4)Glc6S = molecular target: Gal(b1-4)Glc6S
Method in brief: as §1

[25] = molecular target: Gal(b1-4)GlcNAc(a1-6)Gal(b1-4)GlcNAc
Method in brief: as §1

[26] = molecular target: Gal(b1-4)GlcNAc(b1-2)[Gal(b1-4)GlcNAc(b1-6)]Man(a1-6)[GlcNAc(b1-4)][Gal(b1-4)GlcNAc(b1-2)[Gal(b1-4)GlcNAc(b1-4)]Man(a1-3)]Man(b1-4)GlcNAc(b1-4)[Fuc(a1-6)]GlcNAc
Method in brief: as §1

[27] = molecular target: Gal(b1-4)GlcNAc(b1-3)Gal(b1-4)GlcNAc
Method in brief: as §1

Gal4S6S(b1-4)GlcNAc = molecular target: Gal4S6S(b1-4)GlcNAc
Method in brief: as §1

Gal6S(b1-4)GlcNAc = molecular target: Gal6S(b1-4)GlcNAc
Method in brief: as §1

Gal6S(b1-4)GlcNAc6S = molecular target: Gal6S(b1-4)GlcNAc6S
Method in brief: as §1

[28] = molecular target: GalNAc(b1-3)Gal(a1-4)Gal(b1-4)GlcNAc
Method in brief: as §1

Glc(a1-4)Glc = molecular target: Glc(a1-4)Glc
Method in brief: as §1

[29] = molecular target: GlcNAc(a1-4)Gal(b1-4)GlcNAc(b1-3)Gal(b1-4)GlcNAc
Method in brief: as §1

[30] = molecular target: GlcNAc(a1-4)Gal(b1-4)GlcNAc(b1-3)Gal(b1-4)[Fuc(a1-3)]GlcNAc(b1-3)Gal(b1-4)[Fuc(a1-3)]GlcNAc
Method in brief: as §1

[31] = molecular target: GlcNAc(b1-2)Man(a1-3)[GlcNAc(b1-4)][GlcNAc(b1-2)Man(a1-6)]Man(b1-4)GlcNAc(b1-4)[Fuc(a1-6)]GlcNAc
Method in brief: as §1

[32] = molecular target: GlcNAc(b1-2)[GlcNAc(b1-4)]Man(a1-3)[GlcNAc(b1-2)Man(a1-6)]Man(b1-4)GlcNAc(b1-4)GlcNAc
Method in brief: as §1

[33] = molecular target: GlcNAc(b1-2)[GlcNAc(b1-4)]Man(a1-3)[GlcNAc(b1-4)][GlcNAc(b1-2)Man(a1-6)]Man(b1-4)GlcNAc(b1-4)GlcNAc
Method in brief: as §1

GlcNAc(b1-3)Gal = molecular target: GlcNAc(b1-3)Gal
Method in brief: as §1

[34] = molecular target: GlcNAc(b1-3)Gal(b1-4)GlcNAc(b1-2)[GlcNAc(b1-3)Gal(b1-4)GlcNAc(b1-6)]Man(a1-6)[GlcNAc(b1-3)Gal(b1-4)GlcNAc(b1-2)Man(a1-3)]Man(b1-4)GlcNAc(b1-4)GlcNAc
Method in brief: as §1

[35] = molecular target: Neu5Ac(a2-3)Gal(b1-4)GlcNAc(b1-2)Man(a1-3)[Neu5Ac(a2-6)Gal(b1-4)GlcNAc(b1-2)Man(a1-6)]Man(b1-4)GlcNAc(b1-4)GlcNAc
Method in brief: as §1

[36] = molecular target: Neu5Ac(a2-3)Gal6S(b1-4)[Fuc(a1-3)]GlcNAc
Method in brief: as §1

[37] = molecular target: Neu5Ac(a2-6)Gal(b1-4)GlcNAc(b1-2)Man(a1-3)[GlcNAc(b1-2)Man(a1-6)]Man(b1-4)GlcNAc(b1-4)GlcNAc
Method in brief: as §1

[38] = molecular target: Neu5Ac(a2-6)Gal(b1-4)GlcNAc(b1-3)Gal(b1-4)GlcNAc
Method in brief: as §1

[39] = molecular target: Neu5Ac(a2-6)Gal(b1-4)GlcNAc(b1-3)Gal(b1-4)GlcNAc(b1-3)GalNAc
Method in brief: as §1

[40] = molecular target: Neu5Ac(a2-6)Gal(b1-4)GlcNAc(b1-6)[Gal(b1-3)]GalNAc
Method in brief: as §1

[41] = molecular target: Neu5Ac(a2-8)Neu5Ac(a2-3)Gal(b1-4)GlcNAc
Method in brief: as §1

Neu5Ac(b2-6)GalNAc = molecular target: Neu5Ac(b2-6)GalNAc
Method in brief: as §1

B1: Epa13 (Candida glabrata) (protein)
chain: MGSSHHHHHHSSGLVPRGSHMASDSSENGYAHGCSPSIRAKLKPGLSMEIYSYALRPTDDHCWDSAYLDPMFPRTGYLTHKLLGKAEGIIGPLNFLAKNPACIPAVSTLPLAFHFPKPFTITNFTMLLYGYLSPKKTGKYTFKLLADDLLLMNFGADNAFDCCSHDATKDNIGEYVAYSVWPGVNKNVTVYLESGIYYPLRLFFNNRDAIAQLDFAYYFNDSPIRQTDFSGMFFSIPDSVKCPANI
- glycan array binding signal (z-score) [1]: 0.112
- glycan array binding signal (z-score) [2]: -0.604
- glycan array binding signal (z-score) [3]: 0.385
- glycan array binding signal (z-score) [4]: 2.14
- glycan array binding signal (z-score) [5]: -0.526
- glycan array binding signal (z-score) [6]: -0.047
- glycan array binding signal (z-score) [7]: 0.02
- glycan array binding signal (z-score) [8]: 9.27
- glycan array binding signal (z-score) [9]: -0.453
- glycan array binding signal (z-score) [10]: -0.454
- glycan array binding signal (z-score) [11]: -0.124
- glycan array binding signal (z-score) [12]: -0.429
- glycan array binding signal (z-score) [13]: -0.351
- glycan array binding signal (z-score) [14]: 1.13
- glycan array binding signal (z-score) [15]: 0.125
- glycan array binding signal (z-score) [16]: 4.93
- glycan array binding signal (z-score) [17]: 0.561
- glycan array binding signal (z-score) [18]: 1.47
- glycan array binding signal (z-score) [19]: 4.04
- glycan array binding signal (z-score) (Gal(a1-4)Gal(b1-4)Glc): 3.52
- glycan array binding signal (z-score) (Gal(a1-4)Gal(b1-4)GlcNAc): 4.15
- glycan array binding signal (z-score) [20]: 5.18
- glycan array binding signal (z-score) (Gal(a1-4)GlcNAc): 7.08
- glycan array binding signal (z-score) (Gal(a1-6)Glc): 13.2
- glycan array binding signal (z-score) (Gal(b1-2)Gal): 4.04
- glycan array binding signal (z-score) [21]: -0.314
- glycan array binding signal (z-score) [22]: -0.418
- glycan array binding signal (z-score) [23]: -0.113
- glycan array binding signal (z-score) [24]: -0.014
- glycan array binding signal (z-score) (Gal(b1-4)Glc6S): 0.255
- glycan array binding signal (z-score) [25]: 0.075
- glycan array binding signal (z-score) [26]: -0.476
- glycan array binding signal (z-score) [27]: -0.291
- glycan array binding signal (z-score) (Gal4S6S(b1-4)GlcNAc): -0.32
- glycan array binding signal (z-score) (Gal6S(b1-4)GlcNAc): 0.111
- glycan array binding signal (z-score) (Gal6S(b1-4)GlcNAc6S): 2.69
- glycan array binding signal (z-score) [28]: -0.05
- glycan array binding signal (z-score) (Glc(a1-4)Glc): -0.521
- glycan array binding signal (z-score) [29]: 0.04
- glycan array binding signal (z-score) [30]: -0.218
- glycan array binding signal (z-score) [31]: 0.145
- glycan array binding signal (z-score) [32]: -0.393
- glycan array binding signal (z-score) [33]: -0.299
- glycan array binding signal (z-score) (GlcNAc(b1-3)Gal): -0.445
- glycan array binding signal (z-score) [34]: 0.485
- glycan array binding signal (z-score) [35]: -0.354
- glycan array binding signal (z-score) [36]: -0.54
- glycan array binding signal (z-score) [37]: -0.413
- glycan array binding signal (z-score) [38]: -0.07
- glycan array binding signal (z-score) [39]: -0.142
- glycan array binding signal (z-score) [40]: -0.381
- glycan array binding signal (z-score) [41]: -0.449
- glycan array binding signal (z-score) (Neu5Ac(b2-6)GalNAc): -0.624
